The full list was thinned out, with the strongest signals kept by preference.
How the values were obtained:
Assay in all cases: glycan array binding signal (z-score within array); higher = stronger binding
Details in all cases: glycan notation: IUPAC condensed, linker removed
[1] = target: Fuc(a1-2)Gal(b1-3)[Fuc(a1-4)]GlcNAc(b1-2)Man(a1-3)[Fuc(a1-2)Gal(b1-3)[Fuc(a1-4)]GlcNAc(b1-2)Man(a1-6)]Man(b1-4)GlcNAc(b1-4)GlcNAc
Outline: (§1)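 Glycan array binding is given as a within-array Z-score, which can be read as non-binding when negative. The arrays, 3228 of them, came from the Consortium for Functional Glycomics database and were retained only where the protein sequence was available. Z-scores were averaged across arrays of the same protein sequence at different concentrations or buffers and across linkers.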

[2] = target: Fuc(a1-2)Gal(b1-4)GlcNAc(b1-3)Gal(b1-4)GlcNAc
Outline: as §1

[3] = target: Fuc(a1-2)Gal6S(b1-4)Glc6S
Outline: as §1

[4] = target: Fuc(a1-2)[GalNAc(a1-3)]Gal(b1-4)GlcNAc(b1-3)Gal(b1-4)GlcNAc(b1-3)Gal(b1-4)GlcNAc
Outline: as §1

[5] = target: Fuc(a1-3)[Gal3S(b1-4)]Glc6S
Outline: as §1

[6] = target: Fuc(a1-3)[Neu5Ac(a2-3)]Gal(b1-4)GlcNAc(b1-3)GalNAc
Outline: as §1

[7] = target: Gal(b1-3)GalNAc(a1-3)[Fuc(a1-2)]Gal(b1-4)Glc
Outline: as §1

[8] = target: Gal(b1-3)GalNAc(a1-3)[Fuc(a1-2)]Gal(b1-4)GlcNAc
Outline: as §1

[9] = target: Gal(b1-3)GlcNAc(b1-2)Man(a1-3)[Gal(b1-3)GlcNAc(b1-2)Man(a1-6)]Man(b1-4)GlcNAc(b1-4)[Fuc(a1-6)]GlcNAc
Outline: as §1

[10] = target: Gal(b1-3)GlcNAc(b1-3)Gal(b1-3)GlcNAc
Outline: as §1

[11] = target: Gal(b1-4)GlcNAc(b1-2)Man(a1-3)[Gal(b1-4)GlcNAc(b1-2)Man(a1-6)]Man(b1-4)GlcNAc(b1-4)[Fuc(a1-6)]GlcNAc
Outline: as §1

[12] = target: Gal(b1-4)GlcNAc(b1-3)[Gal(b1-4)GlcNAc(b1-6)]Gal(b1-4)GlcNAc
Outline: as §1

Glc(a1-6)Glc(a1-6)Glc = target: Glc(a1-6)Glc(a1-6)Glc
Outline: as §1

GlcA(b1-6)Gal = target: GlcA(b1-6)Gal
Outline: as §1

[13] = target: GlcNAc(a1-6)Gal(b1-4)GlcNAc
Outline: as §1

[14] = target: GlcNAc(b1-2)Man(a1-3)[GlcNAc(b1-2)Man(a1-6)]Man(b1-4)GlcNAc(b1-4)GlcNAc
Outline: as §1

[15] = target: GlcNAc(b1-2)Man(a1-3)[GlcNAc(b1-2)Man(a1-6)]Man(b1-4)GlcNAc(b1-4)[Fuc(a1-6)]GlcNAc
Outline: as §1

[16] = target: GlcNAc(b1-3)[GlcNAc(b1-4)][GlcNAc(b1-6)]GlcNAc
Outline: as §1

[17] = target: GlcNAc(b1-3)[GlcNAc(b1-6)]GalNAc
Outline: as §1

[18] = target: GlcNAc(b1-4)GlcNAc(b1-4)GlcNAc
Outline: as §1

[19] = target: Man(a1-2)Man(a1-3)[Man(a1-2)Man(a1-6)]Man
Outline: as §1

[20] = target: Man(a1-2)Man(a1-3)[Man(a1-2)Man(a1-6)]Man(a1-6)[Man(a1-2)Man(a1-2)Man(a1-3)]Man
Outline: as §1

[21] = target: Neu5Ac(a2-3)Gal(b1-4)GlcNAc(b1-6)[Neu5Ac(a2-3)Gal(b1-3)]GalNAc
Outline: as §1

[22] = target: Neu5Ac(a2-3)Gal(b1-4)[Fuc(a1-3)]GlcNAc(b1-3)Gal(b1-4)GlcNAc
Outline: as §1

[23] = target: Neu5Ac(a2-3)GalNAc(b1-4)GlcNAc
Outline: as §1

[24] = target: Neu5Ac(a2-6)Gal(b1-4)GlcNAc(b1-2)Man(a1-3)[Neu5Ac(a2-6)Gal(b1-4)GlcNAc(b1-2)Man(a1-6)]Man(b1-4)GlcNAc(b1-4)GlcNAc
Outline: as §1

[25] = target: Neu5Ac(a2-6)Gal(b1-4)GlcNAc(b1-2)Man(a1-6)[Man(a1-3)]Man(b1-4)GlcNAc(b1-4)GlcNAc
Outline: as §1

[26] = target: Neu5Ac(a2-8)Neu5Ac(a2-8)Neu5Ac(a2-3)Gal(b1-4)Glc
Outline: as §1

[27] = target: Neu5Ac(b2-6)Gal(b1-4)GlcNAc
Outline: as §1

[28] = target: Fuc(a1-2)[GalNAc(a1-3)]Gal(b1-4)GlcNAc
Outline: as §1

[29] = target: Fuc(a1-2)[GalNAc(a1-3)]Gal(b1-4)GlcNAc(b1-2)Man(a1-3)[GalNAc(a1-3)[Fuc(a1-2)]Gal(b1-4)GlcNAc(b1-2)Man(a1-6)]Man(b1-4)GlcNAc(b1-4)GlcNAc
Outline: as §1

[30] = target: Fuc(a1-3)[Gal(b1-4)]GlcNAc
Outline: as §1

[31] = target: Fuc(a1-3)[Gal(b1-4)]GlcNAc(b1-2)Man(a1-3)[Fuc(a1-3)[Gal(b1-4)]GlcNAc(b1-2)Man(a1-6)]Man(b1-4)GlcNAc(b1-4)GlcNAc
Outline: as §1

[32] = target: Fuc(a1-3)[Gal3S(b1-4)]GlcNAc
Outline: as §1

[33] = target: Fuc(a1-3)[GalNAc(b1-4)]GlcNAc
Outline: as §1

[34] = target: Gal(a1-3)Gal(b1-4)[Fuc(a1-3)]GlcNAc(b1-2)Man(a1-3)[Gal(a1-3)Gal(b1-4)[Fuc(a1-3)]GlcNAc(b1-2)Man(a1-6)]Man(b1-4)GlcNAc(b1-4)GlcNAc
Outline: as §1

[35] = target: Gal(b1-3)GalNAc(b1-4)Gal(b1-4)Glc
Outline: as §1

[36] = target: Gal(b1-3)[Fuc(a1-4)]GlcNAc(b1-2)Man(a1-3)[Gal(b1-3)[Fuc(a1-4)]GlcNAc(b1-2)Man(a1-6)]Man(b1-4)GlcNAc(b1-4)[Fuc(a1-6)]GlcNAc
Outline: as §1

[37] = target: Gal(b1-4)GlcNAc(b1-2)[Gal(b1-4)GlcNAc(b1-4)]Man(a1-3)[Gal(b1-4)GlcNAc(b1-2)Man(a1-6)]Man(b1-4)GlcNAc(b1-4)GlcNAc
Outline: as §1

Gal3S(b1-4)GlcNAc6S = target: Gal3S(b1-4)GlcNAc6S
Outline: as §1

Gal4S(b1-4)GlcNAc = target: Gal4S(b1-4)GlcNAc
Outline: as §1

[38] = target: GlcNAc(b1-4)GlcNAc(b1-4)GlcNAc(b1-4)GlcNAc(b1-4)GlcNAc
Outline: as §1

Kdn(a2-3)Gal(b1-3)GlcNAc = target: Kdn(a2-3)Gal(b1-3)GlcNAc
Outline: as §1

[39] = target: Neu5Ac(a2-3)Gal(b1-3)GalNAc(b1-3)Gal(a1-4)Gal(b1-4)Glc
Outline: as §1

[40] = target: Neu5Ac(a2-3)Gal(b1-4)[Fuc(a1-3)]GlcNAc(b1-3)Gal
Outline: as §1

[41] = target: Neu5Ac(a2-3)Gal(b1-4)[Fuc(a1-3)]GlcNAc6S
Outline: as §1

[42] = target: Neu5Ac(a2-3)Gal6S(b1-4)GlcNAc
Outline: as §1

[43] = target: Neu5Ac(a2-6)Gal(b1-4)GlcNAc6S
Outline: as §1

[44] = target: Neu5Ac(a2-8)Neu5Ac(a2-3)Gal(b1-4)Glc
Outline: as §1

[45] = target: Neu5Ac(a2-8)Neu5Ac(a2-8)Neu5Ac(a2-8)Neu5Ac(a2-3)[GalNAc(b1-4)]Gal(b1-4)Glc
Outline: as §1

[46] = target: Neu5Ac9Ac(a2-3)Gal(b1-3)GlcNAc
Outline: as §1

[47] = target: Neu5Gc(a2-3)Gal(b1-3)GlcNAc
Outline: as §1

B1: LcH (Lens culinaris), P02870 (protein)
chain: TETTSFSITKFSPDQQNLIFQGDGYTGKEGLTLTKVSKETGGRALYSTPIHIWDRDTVNVANFVTNGSQVFRESPNGYNVADGFTFFIAPVDTKPQTGGGYLGVFYNGKEYDKTSQTVAVEFDTFYNAAWDPSNKERHIGIDVNSIKSVNTKSWNLQNGVTSYTLNEVVPLKDVVPEWVRIGFSATTGAEFAAQEVHSWSFNSQLGHTSKS
For B1, which “glycan array binding signal (z-score)” value [1] is on record?
Its value is -0.091.

And the “glycan array binding signal (z-score)” value [2]?
Its value is -0.141.

And the “glycan array binding signal (z-score)” value [3]?
The value was -0.104.

What about the “glycan array binding signal (z-score)” value [4] of the same binder?
The value was -0.108.

And the “glycan array binding signal (z-score)” value [5]?
The value was -0.119.

What about the “glycan array binding signal (z-score)” value [6] of the same binder?
Its value is -0.132.

What about the “glycan array binding signal (z-score)” value [7] of the same binder?
The value was -0.147.

And the “glycan array binding signal (z-score)” value [8]?
The value was -0.093.

And the “glycan array binding signal (z-score)” value [9]?
The value was 14.3.

And the “glycan array binding signal (z-score)” value [10]?
Its value is -0.142.

What about the “glycan array binding signal (z-score)” value [11] of the same binder?
The value was 9.53.

What about the “glycan array binding signal (z-score)” value [12] of the same binder?
The value was -0.138.

What about the “glycan array binding signal (z-score)” value (Glc(a1-6)Glc(a1-6)Glc) of the same binder?
The value was -0.098.

And the “glycan array binding signal (z-score)” value (GlcA(b1-6)Gal)?
Its value is -0.111.

What about the “glycan array binding signal (z-score)” value [13] of the same binder?
The value was -0.102.

What about the “glycan array binding signal (z-score)” value [14] of the same binder?
The value was 1.2.

And the “glycan array binding signal (z-score)” value [15]?
Its value is 6.22.

What about the “glycan array binding signal (z-score)” value [16] of the same binder?
Its value is -0.125.

And the “glycan array binding signal (z-score)” value [17]?
The value was -0.082.

What about the “glycan array binding signal (z-score)” value [18] of the same binder?
Its value is -0.107.

And the “glycan array binding signal (z-score)” value [19]?
Its value is 1.24.

What about the “glycan array binding signal (z-score)” value [20] of the same binder?
The value was 3.73.

What about the “glycan array binding signal (z-score)” value [21] of the same binder?
Its value is -0.129.

And the “glycan array binding signal (z-score)” value [22]?
Its value is -0.046.

What about the “glycan array binding signal (z-score)” value [23] of the same binder?
Its value is -0.118.

And the “glycan array binding signal (z-score)” value [24]?
Its value is -0.12.

And the “glycan array binding signal (z-score)” value [25]?
Its value is -0.124.

What about the “glycan array binding signal (z-score)” value [26] of the same binder?
The value was -0.138.

What about the “glycan array binding signal (z-score)” value [27] of the same binder?
The value was -0.111.

B2: CCL2 (Coprinopsis cinerea), B3GA02 (protein)
chain: MDSPAVTLSAGNYIIYNRVLSPRGEKLALTYPGRQRTPVTVSPLDGSSEQAWILRSYDSNSNTWTISPVGSPNSQIGWGAGNVPVVLPPNNYVWTLTLTSGGYNIQDGKRTVSWSLNNATAGEEVSIGADATFSGRWVIEKV
What does the source list for B2?
glycan array binding signal (z-score) [1]: -0.067; glycan array binding signal (z-score) [28]: -0.286; glycan array binding signal (z-score) [29]: -0.269; glycan array binding signal (z-score) [30]: 0.752; glycan array binding signal (z-score) [31]: 3.53; glycan array binding signal (z-score) [32]: -0.279; glycan array binding signal (z-score) [33]: 4.84; glycan array binding signal (z-score) [34]: 4.37; glycan array binding signal (z-score) [35]: -0.293; glycan array binding signal (z-score) [9]: -0.283; glycan array binding signal (z-score) [36]: -0.19; glycan array binding signal (z-score) [37]: -0.268; glycan array binding signal (z-score) (Gal3S(b1-4)GlcNAc6S): -0.276; glycan array binding signal (z-score) (Gal4S(b1-4)GlcNAc): -0.26; glycan array binding signal (z-score) [14]: -0.257; glycan array binding signal (z-score) [38]: -0.255; glycan array binding signal (z-score) (Kdn(a2-3)Gal(b1-3)GlcNAc): -0.257; glycan array binding signal (z-score) [39]: -0.278; glycan array binding signal (z-score) [21]: -0.27; glycan array binding signal (z-score) [40]: 5.39; glycan array binding signal (z-score) [22]: 4.93; glycan array binding signal (z-score) [41]: 4.45; glycan array binding signal (z-score) [42]: 4.88; glycan array binding signal (z-score) [43]: -0.205; glycan array binding signal (z-score) [44]: -0.275; glycan array binding signal (z-score) [45]: -0.286; glycan array binding signal (z-score) [46]: -0.294; glycan array binding signal (z-score) [47]: -0.282
